# Reference: PubChem BioAssay (EPA / NIEHS)
# Calls of active or inactive are those of the source. How the source made its calls: active means hit-call score of the fitted dose curve at least 0.9, where 1 is the maximum; inactive means score below 0.9.
# Key:
# [1] = read-out: growth arrest and DNA damage 45 (GADD45A), GADD45A (gene 1647); assay: LTEA_HepaRG_GADD45A: Life Technologies and Expression Analysis (LTEA) Assay for growth arrest and DNA damage 45 (GADD45A) using HepaRG (AID 2283458); details: mRNA level, 48 h; actives raise or lower the signal
# In short: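 HepaRG, 48 h exposure, 8 conc. (top 100 uM, half-log steps), 0.5% DMSO vehicle, duplicates. Read-out: qRT-PCR mRNA level, housekeeping-normalized (ACTB/GAPDH/POLR2A). Curves fit bidirectionally vs DMSO baseline.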
# [2] = read-out: Forkhead box O3 (FOXO3), FOXO3 (gene 2309); assay: LTEA_HepaRG_FOXO3: Life Technologies and Expression Analysis (LTEA) Assay for Forkhead box O3 (FOXO3) using HepaRG (AID 2283459); details: mRNA level, 48 h; actives raise or lower the signal
# In short: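 FOXO3 transcript measured by qRT-PCR (normalized to ACTB, GAPDH, POLR2A) after 48 h exposure of HepaRG cells in serum-free induction medium. Duplicates, eight half-log concentrations up to 100 uM, 0.5% DMSO; gain or loss fitted against DMSO.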
# [3] = read-out: ABC Transporter (ABCB1), ABCB1 (gene 5243); assay: LTEA_HepaRG_ABCB1: Life Technologies and Expression Analysis (LTEA) Assay for ABC Transporter (ABCB1) using HepaRG (AID 2283460); details: mRNA level, 48 h; actives raise or lower the signal
# In short: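 ABCB1 transcript level measured by TaqMan qRT-PCR against three housekeeping genes after 48 h chemical exposure of differentiated HepaRG cells. Top concentration 100 uM, half-log steps, eight points, 0.5% DMSO vehicle; bidirectional fit relative to DMSO.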
# [4] = read-out: growth arrest and DNA damage 45 (GADD45B), GADD45B (gene 4616); assay: LTEA_HepaRG_GADD45B: Life Technologies and Expression Analysis (LTEA) Assay for growth arrest and DNA damage 45 (GADD45B) using HepaRG (AID 2283461); details: mRNA level, 48 h; actives raise or lower the signal
# In short: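 Human HepaRG monolayers receive chemicals for 48 h at eight half-log concentrations, highest 100 uM, in 0.5% DMSO. Expression is measured by TaqMan qRT-PCR and normalized to ACTB, GAPDH and POLR2A.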
# [5] = read-out: ABC Transporter (ABCC3), ABCC3 (gene 8714); assay: LTEA_HepaRG_ABCC3: Life Technologies and Expression Analysis (LTEA) Assay for ABC Transporter (ABCC3) using HepaRG (AID 2283462); details: mRNA level, 48 h; actives raise or lower the signal
# In short: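 Transcriptional change of ABCC3 in HepaRG after 48 h treatment, determined by qRT-PCR normalized to endogenous controls. Concentrations spanned eight half-log steps to 100 uM in 0.5% DMSO.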
# [6] = read-out: ABC Transporter (ABCB11), ABCB11 (gene 8647); assay: LTEA_HepaRG_ABCB11: Life Technologies and Expression Analysis (LTEA) Assay for ABC Transporter (ABCB11) using HepaRG (AID 2283463); details: mRNA level, 48 h; actives raise or lower the signal
# In short: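 ABCB11 transcript levels quantified by TaqMan qRT-PCR against three housekeeping genes after 48 h chemical exposure of HepaRG cultures. Concentrations up to 100 uM in half-log steps, 0.5% DMSO vehicle; both induction and suppression scored.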
# [7] = read-out: ABC Transporter (ABCC2), ABCC2 (gene 1244); assay: LTEA_HepaRG_ABCC2: Life Technologies and Expression Analysis (LTEA) Assay for ABC Transporter (ABCC2) using HepaRG (AID 2283464); details: mRNA level, 48 h; actives raise or lower the signal
# In short: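 After plating and 48 h culture, HepaRG medium is replaced with serum-free induction medium and chemicals are added (8 concentrations, max 100 uM, 0.5% DMSO) for 48 h. Total RNA then undergoes qRT-PCR for ABCC2 with housekeeping normalization.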
# [8] = read-out: Broad substrate specificity ATP-binding cassette transporter ABCG2 (Homo sapiens) (UniProt Q9UNQ0); assay: LTEA_HepaRG_ABCG2: Life Technologies and Expression Analysis (LTEA) Assay for ABC Transporter (ABCG2) using HepaRG (AID 2283465); details: mRNA level, 48 h; actives raise or lower the signal
# In short: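 ABCG2 transcript was quantified by TaqMan qRT-PCR against three housekeeping genes in HepaRG cells. Cells were treated in duplicate for 48 h across an 8-point half-log series up to 100 uM, with 0.5% DMSO vehicle. Gain or loss versus DMSO was fit.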
# [9] = read-out: ATP-citrate lyase (ACLY), ACLY (gene 47); assay: LTEA_HepaRG_ACLY: Life Technologies and Expression Analysis (LTEA) Assay for ATP-citrate lyase (ACLY) using HepaRG (AID 2283466); details: mRNA level, 48 h; actives raise or lower the signal
# In short: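 ACLY mRNA quantified by qRT-PCR on Fluidigm arrays against three housekeeping genes, after 48 h chemical treatment of HepaRG cells (top concentration 100 uM, half-log steps, 0.5% DMSO vehicle). Up- or down-regulation fitted relative to DMSO.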
# [10] = CEETOX_H295R_TESTO: CeeTox H295R High-throughput Steroidogenesis Assay for Testosterone (TESTO) (AID 2283457); details: actives raise or lower the signal;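 on AC50: cells exposed to chemicals for 48 h before medium collection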
# In short: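 Steroidogenesis in H295R cells following OECD 456 with minor changes; 48 h exposure. Medium testosterone by HPLC-MS/MS, DMSO as baseline, with MTT viability run in parallel.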
# Broad substrate specificity ATP-binding cassette transporter ABCG2 (Homo sapiens), sequence (Q9UNQ0 whole entry, looked up): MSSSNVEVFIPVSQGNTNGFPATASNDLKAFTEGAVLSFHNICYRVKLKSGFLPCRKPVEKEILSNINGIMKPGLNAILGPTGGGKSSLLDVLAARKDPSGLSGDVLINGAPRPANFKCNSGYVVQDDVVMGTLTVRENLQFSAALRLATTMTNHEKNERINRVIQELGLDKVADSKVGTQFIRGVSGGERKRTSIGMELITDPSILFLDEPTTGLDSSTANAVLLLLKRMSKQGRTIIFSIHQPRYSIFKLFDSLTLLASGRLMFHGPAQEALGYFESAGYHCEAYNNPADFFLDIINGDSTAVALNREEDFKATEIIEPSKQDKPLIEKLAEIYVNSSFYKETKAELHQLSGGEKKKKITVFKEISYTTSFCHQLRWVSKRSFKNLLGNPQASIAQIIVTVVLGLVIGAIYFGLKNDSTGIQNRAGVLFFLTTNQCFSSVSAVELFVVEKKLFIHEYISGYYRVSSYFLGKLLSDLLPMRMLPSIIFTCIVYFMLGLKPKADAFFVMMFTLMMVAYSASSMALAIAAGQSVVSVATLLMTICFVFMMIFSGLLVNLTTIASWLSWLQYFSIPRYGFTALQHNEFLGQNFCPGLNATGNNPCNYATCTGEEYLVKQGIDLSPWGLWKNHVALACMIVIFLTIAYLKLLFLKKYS
structure (smiles),measurement,setting,value
CN(C)C(=S)S,outcome,[1],inactive
same,outcome,[2],inactive
same,outcome,[3],inactive
same,outcome,[4],inactive
same,outcome,[5],inactive
same,outcome,[6],inactive
same,outcome,[7],inactive
same,outcome,[8],inactive
same,outcome,[9],inactive
N#Cc1cccnc1,outcome,[1],inactive
same,outcome,[2],inactive
same,outcome,[3],inactive
same,outcome,[4],inactive
same,outcome,[5],inactive
same,outcome,[6],inactive
same,outcome,[7],inactive
same,outcome,[8],inactive
same,outcome,[9],inactive
OC(Cc1ccccc1Cl)(Cn1[nH]cnc1=S)C1(Cl)CC1 (configuration not stated),outcome,[10],inactive
Clc1cccc(Cl)c1Cl,outcome,[1],inactive
same,outcome,[2],inactive
same,outcome,[3],inactive
same,outcome,[4],inactive
same,outcome,[5],inactive
same,outcome,[6],inactive
same,outcome,[7],inactive
same,outcome,[8],inactive
same,outcome,[9],inactive
CC(C)O.CC(C)O.OCCN(CCO)CCO.OCCN(CCO)CCO.[Ti],outcome,[1],inactive
same,outcome,[2],inactive
same,outcome,[3],inactive
same,outcome,[4],inactive
same,outcome,[5],inactive
same,outcome,[6],inactive
same,outcome,[7],inactive
same,outcome,[8],inactive
same,outcome,[9],inactive
O=C(O)C1(c2ccc3c(c2)OC[C@H](Cc2ccc(-c4ccccc4)cc2)[C@H]3O)CCCC1,outcome,[1],inactive
same,outcome,[2],inactive
same,outcome,[3],inactive
same,AC50,[4],86.9 µM (active)
same,AC50,[5],75.7 µM (active)
same,outcome,[6],inactive
same,outcome,[7],inactive
same,outcome,[8],inactive
same,AC50,[9],82.4 µM (active)
OCCN(CCO)CCO,outcome,[1],inactive
same,outcome,[2],inactive
same,outcome,[3],inactive
same,outcome,[4],inactive
same,outcome,[5],inactive
same,outcome,[6],inactive
same,outcome,[7],inactive
same,outcome,[8],inactive
same,outcome,[9],inactive
Oc1cc(Cl)c(Cl)cc1Cl,outcome,[1],inactive
same,outcome,[3],inactive
same,outcome,[4],inactive
same,outcome,[5],inactive
same,outcome,[6],inactive
same,outcome,[7],inactive
same,outcome,[8],inactive
same,outcome,[9],inactive
Clc1cccc(Cl)c1,outcome,[1],inactive
same,outcome,[2],inactive
same,outcome,[3],inactive
same,outcome,[4],inactive
same,outcome,[5],inactive
same,outcome,[6],inactive
same,outcome,[7],inactive
same,outcome,[8],inactive
same,outcome,[9],inactive
CC(C)(C)c1ccccc1O,outcome,[1],inactive
same,outcome,[2],inactive
same,outcome,[3],inactive
same,outcome,[4],inactive
same,outcome,[5],inactive
same,outcome,[6],inactive
same,outcome,[7],inactive
same,outcome,[8],inactive
same,outcome,[9],inactive
Cc1ccccc1OP(=O)(Oc1ccccc1C)Oc1ccccc1C,outcome,[10],inactive
CCCCCCCCCCCCc1cccc(S(=O)(=O)O)c1,outcome,[1],inactive
same,AC50,[2],45 µM (active)
same,outcome,[3],inactive
same,outcome,[4],inactive
same,outcome,[5],inactive
same,outcome,[6],inactive
same,AC50,[7],45 µM (active)
same,outcome,[8],inactive
same,outcome,[9],inactive
Oc1c(Cl)cc(Cl)cc1Cl,outcome,[1],inactive
same,outcome,[2],inactive
same,outcome,[4],inactive
same,outcome,[5],inactive
same,outcome,[7],inactive
same,outcome,[8],inactive
same,outcome,[9],inactive
O=C(N[C@H]1CN2CCC1CC2)c1ccc2c(c1)OCCO2,outcome,[1],inactive
same,outcome,[2],inactive
same,outcome,[3],inactive
same,outcome,[4],inactive
same,outcome,[5],inactive
same,outcome,[6],inactive
same,outcome,[7],inactive
same,outcome,[8],inactive
same,outcome,[9],inactive
COc1ccccc1N,outcome,[1],inactive
same,outcome,[2],inactive
same,outcome,[3],inactive
same,outcome,[4],inactive
same,outcome,[5],inactive
same,outcome,[6],inactive
same,outcome,[7],inactive
same,outcome,[8],inactive
same,outcome,[9],inactive
Cc1cc(C)cc(C)c1,outcome,[1],inactive
same,outcome,[2],inactive
same,outcome,[3],inactive
same,outcome,[4],inactive
same,outcome,[5],inactive
same,outcome,[6],inactive
same,outcome,[7],inactive
same,outcome,[8],inactive
same,outcome,[9],inactive
Cc1cc(C(C)(C)c2ccc(O)c(C)c2)ccc1O,AC50,[10],5 µM (active)
O=S1OC[C@@H]2[C@H](CO1)[C@]1(Cl)C(Cl)=C(Cl)[C@@]2(Cl)C1(Cl)Cl (some centres not stated),AC50,[10],50 µM (active)
